Experimental data reported in PubChem BioAssay (NCATS).
Records with an inconclusive call do not appear. Activity calls are given as the source filed them. Calls come from the whole dose curve; as a rule, active = well fitted curve in the direction sought with a large enough effect; inconclusive = small, poorly fitted or top-dose-only effect, or another doubt; inactive = no such curve, though single readings can be large; an effect the other way counts as inactive or inconclusive.

Tests used:
[1] = target: Aldehyde dehydrogenase, mitochondrial (Homo sapiens) (UniProt P05091); experiment: qHTS for Inhibitors of the Aldehyde Dehydrogenase Family (ALDH2) Primary screen (AID 2061308);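 note: plate controls were vehicle for no effect and reference inhibitor for full effect; nearly all actives have a fitted effect of over 55% in size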
[2] = target: Retinaldehyde dehydrogenase 3 (Homo sapiens) (UniProt P47895); experiment: qHTS for Inhibitors of the Aldehyde Dehydrogenase Family (ALDH1A3) Primary screen (AID 2061315);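 note: plate controls were DMSO vehicle for no effect and reference inhibitor for full effect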
[3] = BET inhibitor-based combinations targeting novel dependencies in MECOM-rearranged (r) AML: SET-2 cell line (AID 2202231); details: SET-2 AML cells viability, CellTiter-Glo luminescence, 48 h; viability: stronger effect = lower value, concentration not given here; note: nearly all actives have a fitted effect of over 35% in size; note: potency is the fitted concentration of half-maximal effect;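 for viability: plate controls were DMSO treated cells for no effect and wells without cells for full effect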
How it was run: (§1)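 A 48 hr incubation preceded viability reading by CellTiter-Glo, with 15 min room-temperature development. Dose series had 11 points; normalization used DMSO and empty wells; AUC was computed and mean-centered per line as Z-AUC.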

[4] = BET inhibitor-based combinations targeting novel dependencies in MECOM-rearranged (r) AML: OCI-AML3 cell line (AID 2202232); details: Potency: OCI-AML3 viability; note: nearly all actives have a fitted effect of over 35% in size; note: potency is the fitted concentration of half-maximal effect
How it was run: as §1

[5] = BET inhibitor-based combinations targeting novel dependencies in MECOM-rearranged (r) AML: MV-4-11 cell line (AID 2202233); note: nearly all actives have a fitted effect of over 45% in size; note: potency is the fitted concentration of half-maximal effect
How it was run: (§2)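 Each compound is tested in an 11-point concentration series against 500 seeded cells/well for 48 hr. The luminescent viability signal is normalized to DMSO and blank wells, then reduced to AUC and a cell-line-centred Z-AUC.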

[6] = BET inhibitor-based combinations targeting novel dependencies in MECOM-rearranged (r) AML: HNT-34 cell line (AID 2202234); note: nearly all actives have a fitted effect of over 35% in size; note: potency is the fitted concentration of half-maximal effect
How it was run: as §2

[7] = BET inhibitor-based combinations targeting novel dependencies in MECOM-rearranged (r) AML: UCSD-AML1 cell line (AID 2202235); note: nearly all actives have a fitted effect of over 40% in size; note: potency is the fitted concentration of half-maximal effect
How it was run: as §2

[8] = BET inhibitor-based combinations targeting novel dependencies in MECOM-rearranged (r) AML: AML-191 cell line (AID 2202236; note: nearly all actives have a fitted effect of over 35% in size; note: potency is the fitted concentration of half-maximal effect)
How it was run: as §1

[9] = BET inhibitor-based combinations targeting novel dependencies in MECOM-rearranged (r) AML: AML-194 cell line (AID 2202237; note: nearly all actives have a fitted effect of over 40% in size; note: potency is the fitted concentration of half-maximal effect)
How it was run: as §1

[10] = target: Aldehyde dehydrogenase 1A1 (Homo sapiens) (UniProt P00352); experiment: qHTS for Inhibitors of the Aldehyde Dehydrogenase Family (ALDH1A1) Confirmatory screens (AID 2061316); note: nearly all actives have a fitted effect of over 65% in size; note: potency is the fitted concentration of half-maximal effect

C[C@H]1[C@H](O)O[C@@H]2O[C@@]3(C)CC[C@H]4[C@H](C)CC[C@@H]1[C@@]24OO3
active: Potency [3] 1.32 µM | Potency [4] 1.18 µM | Potency [5] 0.662 µM | Potency [6] 1.18 µM | Potency [7] 3.32 µM
inactive: Potency [1] | Potency [2]

O=C(NCc1ccc(S(=O)(=O)c2cccc(C(F)(F)F)c2)cc1)c1cnc2[nH]ncc2c1
inactive: Potency [1] | Potency [2] | viability [3] 110%
active: Potency [4] 0.0148 µM | Potency [5] 0.0833 µM | Potency [6] 0.0263 µM | Potency [7] 0.0209 µM | Potency [8] 0.0148 µM | Potency [9] 0.742 µM

O=C(CO)N1CCC(c2[nH]nc(-c3ccc(Cl)cc3)c2-c2ccncn2)CC1
inactive: Potency [1] | Potency [2] | viability [3] 101% | Potency [4] | Potency [5] | Potency [6] | Potency [7] | Potency [8] | Potency [9]

Cc1cc(C(=O)Nc2cc(Nc3ccc4c(/C=C/c5ccccn5)n[nH]c4c3)ccc2F)n(C)n1
inactive: Potency [1] | Potency [2]
active: Potency [3] 18.6 µM | Potency [4] 18.6 µM | Potency [5] 16.6 µM | Potency [6] 7.42 µM | Potency [7] 6.61 µM | Potency [8] 16.6 µM

Cc1cc(CN2CCN(c3c(Br)cnc4nc(-c5ccc(N6CCN(C)CC6)cc5)[nH]c34)CC2)no1
inactive: Potency [1] | Potency [2]
active: Potency [3] 9.34 µM | Potency [4] 8.33 µM | Potency [5] 0.332 µM | Potency [6] 1.48 µM | Potency [7] 2.63 µM | Potency [9] 4.17 µM

C=CC(=O)Nc1ccc2ncnc(Nc3ccc(OCc4cccc(F)c4)c(Cl)c3)c2c1
active: Potency [3] 10.5 µM | Potency [4] 5.9 µM | Potency [5] 6.61 µM | Potency [6] 6.61 µM | Potency [8] 7.42 µM | Potency [9] 8.33 µM
inactive: Potency [1] | Potency [2]

O=C1Nc2ccccc2C12CC2c1cc(Cl)c(O)c(Cl)c1 (stereo unspecified)
inactive: Potency [1] | Potency [2] | Potency [10]

COc1cc(Oc2ccnc3cc(OC)c(OC)cc23)ccc1NC(=O)NC(C)c1nccs1 (stereo unspecified)
active: Potency [3] 10.5 µM | Potency [4] 10.5 µM | Potency [5] 11.8 µM | Potency [6] 13.2 µM | Potency [9] 13.2 µM
inactive: Potency [1] | Potency [2] | Potency [7]

C=CC(=O)Nc1ccc2ncnc(Nc3cccc(Br)c3)c2c1
inactive: Potency [1] | Potency [2]
active: Potency [3] 26.3 µM | Potency [4] 11.8 µM | Potency [5] 7.42 µM | Potency [6] 9.34 µM | Potency [7] 8.33 µM | Potency [8] 8.33 µM | Potency [9] 11.8 µM

O=C1Nc2ccccc2/C1=C/c1cc(Cl)c(O)c(Cl)c1
inactive: Potency [1] | Potency [2]
active: Potency [10] 17.9 µM

Cn1nnnc1Sc1ncnc2scc(-c3cccc(N)c3)c12
inactive: Potency [1] | Potency [2]
active: Potency [10] 22.5 µM

Cc1nc(-c2cn3c(n2)-c2ccc(-c4cnn(C(C)(C)C(N)=O)c4)cc2OCC3)n(C(C)C)n1
inactive: Potency [1] | Potency [2]
active: Potency [3] 23.5 µM | Potency [4] 0.742 µM | Potency [5] 5.25 µM | Potency [7] 0.209 µM

CN1CCN(C(=O)c2ccc(-c3cnc4c(O)ccc(C(=O)O)c4c3)cc2)CC1
inactive: Potency [1] | Potency [2] | Potency [10]

COc1cc(-c2cc(-c3ccc(N4CCNCC4)cc3)cnc2C)cc(OC)c1OC
active: Potency [4] 8.33 µM | Potency [5] 10.5 µM
inactive: Potency [1] | Potency [2] | viability [3] 104%

CCn1cc(-c2ccnc3[nH]c(-c4cccc(CN(C)C)c4)cc23)c(-c2ccc(NC(=O)N(C)C)cc2)n1
inactive: Potency [1] | Potency [2]
active: Potency [3] 16.6 µM | Potency [4] 8.33 µM | Potency [5] 0.186 µM | Potency [6] 3.32 µM | Potency [7] 4.17 µM | Potency [8] 5.25 µM | Potency [9] 5.9 µM

O=C1Nc2nc(-c3c(O)cccc3OCC3CC3)cc([C@@H]3CCCNC3)c2CO1
active: Potency [3] 20.9 µM | Potency [4] 16.6 µM | Potency [5] 5.9 µM | Potency [6] 18.6 µM | Potency [8] 18.6 µM | Potency [9] 18.6 µM
inactive: Potency [1] | Potency [2]

Fc1ccc(NC(=S)Nc2nnc(-c3ccncc3)s2)cc1C(F)(F)F
active: Potency [10] 5.04 µM
inactive: Potency [1] | Potency [2]

COc1cccc(Nc2ncnn3ccc(CN4CC[C@@H](N)[C@H](O)C4)c23)c1
inactive: Potency [1] | Potency [2] | viability [3] 90.8%
active: Potency [4] 14.8 µM | Potency [5] 0.296 µM | Potency [6] 1.32 µM | Potency [7] 4.17 µM | Potency [8] 4.68 µM

CNS(=O)(=O)c1ccc2c(c1)/C(=C/c1[nH]c3c(c1CCCN1CCN(C)CC1)CCCC3)C(=O)N2
inactive: Potency [1] | Potency [2]
active: Potency [3] 18.6 µM | Potency [4] 18.6 µM | Potency [5] 1.18 µM | Potency [6] 20.9 µM | Potency [8] 14.8 µM | Potency [9] 13.2 µM

c1nc(NC[C@@H]2CCCO2)c2cc(-c3ccc4c(c3)OCO4)ccc2n1
active: Potency [10] 20.1 µM
inactive: Potency [1] | Potency [2]

CCCCNc1ncc2c(-c3ccc(F)cc3)nn(CC3CCC(N)CC3)c2n1 (stereo unspecified)
active: Potency [3] 14.4 µM | Potency [4] 9.1 µM | Potency [5] 0.129 µM | Potency [6] 4.56 µM | Potency [7] 6.45 µM | Potency [8] 5.74 µM | Potency [9] 5.74 µM
inactive: Potency [1] | Potency [2]

Nc1scc2c(C(=O)O)nn(-c3ccccc3)c(=O)c12
inactive: Potency [1] | Potency [2]
active: Potency [10] 5.04 µM

COc1cc(Nc2ncc(F)c(Nc3ccc4c(n3)N(COP(=O)(O)O)C(=O)C(C)(C)O4)n2)cc(OC)c1OC
active: Potency [3] 13.2 µM | Potency [5] 0.833 µM | Potency [6] 2.09 µM | Potency [7] 2.63 µM | Potency [8] 3.72 µM
inactive: Potency [1] | Potency [2] | Potency [4]

Cc1ccc(CNc2ncnc3ccc(-c4sc(C)nc4C)cc23)o1
active: Potency [10] 15.9 µM
inactive: Potency [1] | Potency [2]

COC(=O)N[C@@H](C)CNc1nccc(-c2cn(C(C)C)nc2-c2cc(Cl)cc(NS(C)(=O)=O)c2F)n1
active: Potency [3] 2.63 µM | Potency [4] 1.66 µM | Potency [5] 2.35 µM | Potency [6] 0.833 µM | Potency [8] 1.66 µM | Potency [9] 2.09 µM
inactive: Potency [1] | Potency [2]

CCCCCCCCCCCCCCCCOCCCOP(=O)(O)COC(CO)Cn1ccc(N)nc1=O (stereo unspecified)
active: Potency [4] 20.9 µM | Potency [7] 10.5 µM
inactive: Potency [1] | Potency [2] | viability [3] 118% | Potency [5] | Potency [6] | Potency [8] | Potency [9]

C=CC(=O)N1CCC(Oc2cc3c(Nc4ccc(Cl)c(Cl)c4F)ncnc3cc2OC)CC1
inactive: Potency [1] | Potency [2]
active: Potency [3] 20.9 µM | Potency [4] 13.2 µM | Potency [5] 10.5 µM | Potency [6] 16.6 µM

Cc1c(C(=O)OCC(C)(C)C)[nH]c2c1C(=O)CC(c1ccco1)C2 (stereo unspecified)
inactive: Potency [1] | Potency [2]
active: Potency [10] 0.896 µM

O=C([C@H](Cc1ccc(O[S+](=O)([O-])c2ccccn2)cc1)N[S+](=O)([O-])c1cccc2cnccc12)N1CCN(c2ccccc2)CC1
inactive: Potency [1] | Potency [2]
active: Potency [10] 7.98 µM

Nc1ccc(C(=O)c2cc3c(ccc4ccccc43)[nH]2)cc1
active: Potency [3] 30.3 µM | Potency [4] 6.79 µM | Potency [5] 3.82 µM | Potency [6] 2.41 µM | Potency [7] 2.7 µM | Potency [8] 1.52 µM | Potency [9] 2.41 µM
inactive: Potency [1] | Potency [2]

C[C@H](CN(C)C)Oc1nc(Nc2cc3cccc(Cl)c3cn2)cnc1C#N
inactive: Potency [1] | Potency [2]
active: Potency [4] 4.68 µM | Potency [5] 1.86 µM

CN(C)Cc1ccc(-c2nc3cccc4c3n2CCNC4=O)cc1
inactive: Potency [1] | Potency [2] | Potency [4]
active: Potency [6] 18.6 µM | Potency [9] 23.5 µM

COc1ccccc1-c1cccc(-c2c(O)c3cc(C#N)c(Cl)cc3[nH]c2=O)c1
inactive: Potency [1] | Potency [2] | viability [3] 99.8% | Potency [5] | Potency [6] | Potency [7] | Potency [8] | Potency [9]

Cn1cc(-c2cnc3ccc4ccc(CS(=O)(=O)NCc5ccccn5)cc4c(=O)c3c2)cn1
active: Potency [3] 16.6 µM | Potency [6] 23.5 µM | Potency [8] 23.5 µM
inactive: Potency [1] | Potency [2] | Potency [4] | Potency [7]

O=C(O)C1=CO[C@@H](O[C@@H]2O[C@H](CO)[C@@H](O)[C@H](O)[C@H]2O)[C@@H]2C(CO)=CC[C@H]12
inactive: Potency [1] | Potency [2] | viability [3] 118% | Potency [6] | Potency [7] | Potency [8] | Potency [9]

Cc1ccc(C(=O)Nc2ccc(CN3CCN(C)CC3)c(C(F)(F)F)c2)cc1C#Cc1cnc2[nH]ncc2c1
inactive: Potency [1] | Potency [2]
active: Potency [4] 0.934 µM | Potency [5] 0.0023 µM | Potency [7] 0.105 µM | Potency [8] 0.0934 µM | Potency [9] 0.148 µM

O=C(C1CC1)N1CC[C@@H](Cn2c(-c3ccc(-c4ccc5occc5c4)cc3)nc3cnccc32)C1
inactive: Potency [1] | Potency [2]
active: Potency [4] 10.5 µM | Potency [5] 20.9 µM | Potency [6] 26.3 µM

Nc1[nH]nc2nnc(-c3c(-c4ccccc4)nn4ccccc34)cc12
active: Potency [4] 14.8 µM | Potency [5] 10.5 µM | Potency [8] 18.6 µM
inactive: Potency [1] | Potency [2] | viability [3] 111% | Potency [7]

CC(=O)O[C@H]1C(=O)[C@@]2(C)C([C@H](OC(=O)c3ccccc3)[C@]3(O)C[C@H](OC(=O)[C@H](O)[C@@H](NC(=O)c4ccccc4)c4ccccc4)C(C)=C1C3(C)C)[C@]1(OC(C)=O)CO[C@@H]1C[C@@H]2O (stereo partly specified)
inactive: Potency [1] | Potency [2]
active: Potency [3] 0.148 µM | Potency [4] 0.0059 µM | Potency [8] 0.0209 µM

C[C@@H]1COCCN1c1cc(C2(S(C)(=N)=O)CC2)nc(-c2ccnc3[nH]ccc23)n1 (stereo partly specified)
inactive: Potency [1] | Potency [2]
active: Potency [4] 1.86 µM | Potency [5] 2.35 µM | Potency [6] 4.68 µM | Potency [8] 2.63 µM

Cn1c(NC[C@@H](N)Cc2ccccc2)nc(-c2ccncc2)c(-c2ccc3ccccc3c2)c1=O
inactive: Potency [1] | Potency [2]
active: Potency [4] 20.9 µM | Potency [5] 20.9 µM | Potency [6] 26.3 µM | Potency [9] 26.3 µM
